FUS suppressor = qHTS for Suppressors of FUS Proteinopathy: Primary screen using FUS-linked yeast assay; S. cerevisiae FUS-expressing, growth rescue, OD600, 24 h; Potency, µM (top dose mostly 76.6 µM), most hits filed as activators; 0.24% of 390,000 active; AID 1347120, 2019;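 also: plate controls were DMSO vehicle for no effect and reference control for full effect; nearly all actives have a fitted effect of over 55% in size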
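FUS-expressing yeast, raffinose-pregrown, induced in 2% galactose minimal medium at OD 0.005; compounds in a dilution series, 24hr at 30C. Growth restoration read as absorbance at 600 nm. CP55940 positive control, DMSO negative.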
MBNL1-CUG inh = qHTS Assay for Inhibitors of MBNL1-poly(CUG) RNA binding; Muscleblind-like protein 1 (Homo sapiens), Q9NR56; TR-FRET MBNL1-His/biotin-(CUG)12 binding, 665/545 ratio; Potency, µM (top dose mostly 57.5 µM), for the others: top-dose activity change, negative = inhibition, usual class: inhibitors; 0.036% of 280,000 active; active = well fitted inhibition curve with a large enough effect in the signal ratio, with a control signal flat, not every such curve was filed as active; inconclusive = small, poorly fitted or top-dose-only effect, or effect the other way, or a change in a side signal; inactive = no such curve, though single readings can be large or run the other way; the % refers to the signal ratio; also: % is scaled to controls: 0 for no effect and ±100 for the full control effect
Target sequence (Q9NR56 whole entry, looked up): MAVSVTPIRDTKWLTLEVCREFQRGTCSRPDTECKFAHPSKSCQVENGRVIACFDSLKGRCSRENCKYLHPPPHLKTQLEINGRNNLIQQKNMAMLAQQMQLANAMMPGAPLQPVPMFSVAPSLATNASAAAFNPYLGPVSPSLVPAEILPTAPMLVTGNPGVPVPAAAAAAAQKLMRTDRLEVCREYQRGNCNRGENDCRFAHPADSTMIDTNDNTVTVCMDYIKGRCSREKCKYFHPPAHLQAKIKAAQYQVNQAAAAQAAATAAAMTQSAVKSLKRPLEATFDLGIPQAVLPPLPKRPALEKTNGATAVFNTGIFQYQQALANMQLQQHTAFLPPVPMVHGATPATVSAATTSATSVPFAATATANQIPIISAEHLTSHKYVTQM
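Compound titration spanned 92 nM–58 uM against the MBNL1-His/biotin-(CUG)12 complex. After 60 min at room temperature with 5 nM streptavidin-XL665 and 0.055 ng/ul terbium anti-His, ratiometric 665/545 nm emission (Ex 340 nm) normalized to controls.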
Abeta yeast res = qHTS for compounds that reverse cellular toxicity of Amyloid beta (A-beta) peptide in yeast: Primary Screen; yeast expressing A-beta42, growth rescue, OD600, 48 h; response scale: 0% DMSO, 100% iron-clioquinol control; 0.063% of 410,000 active; Potency, µM (highest dose often 46.1 µM), usual class: activators; also: nearly all actives have a fitted effect of over 55% in size
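Yeast A-beta toxicity model in growth medium with pinned compounds, 48 h at 30 C; growth read as absorbance at 600 nm. Normalized to FeCl3/clioquinol equimolar mix (positive) and DMSO (negative).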
aSyn yeast inh = qHTS of alpha-syn Inhibitors; 0.14% of 370,000 active; Potency, µM (titrated, usually from 46.1 µM), for inactives: at the top dose growth rescue (activation), usual class: activators; AID 652106, 2013; Yeast expressing alpha-synuclein, growth rescue, BacTiter-Glo, 24 h; also: % of control where 0% means no effect; nearly all actives have a fitted effect of over 65% in size
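Screening used galactose-induced yeast with toxic alpha-synuclein levels, exposed to compound for 24 hr at 30 deg C. Cell growth, read with BacTiter-Glo luminescence, gave the measured signal.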
GRP78 ERSR act = qHTS for Inducers of the Endoplasmic Reticulum Stress Response (ERSR) in Human Glioma: qHTS; U87-MG GRP78 promoter luciferase reporter, 16 h; Potency, µM, for inactives: top-dose activation, hits mostly activators; 0.02% of 420,000 active; AID 602332, 2012; also: series mostly up to about 76 µM; % of control where 0% means no effect; nearly all actives have a fitted effect of over 35% in size
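Stably transfected U87-MG glioma cells carrying a GRP78-based luciferase sensor; 16 h compound incubation. Luminescence end-point read 10 min after Bright-Glo addition at room temperature.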
TDP43 rescue = qHTS of TDP-43 Inhibitors | TDP-43 expressing yeast growth rescue, BacTiter-Glo, 24 h | Potency, µM (doses to about 46.1 µM), for the others: at the top dose growth rescue (activation), usual class: activators | 1.8% of 410,000 active; also: % of control where 0% means no effect; nearly all actives have a fitted effect of over 50% in size
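Yeast cells expressing TDP-43 under galactose induction are exposed to compounds for 24 hr at 30 deg C. BacTiter-Glo luminescence measures growth, so protective compounds score as activators.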
Numbers without * were called inactive; i = inactive; ? = inconclusive; / = no result shown. Hits are enriched below; roughly 2% of the tested compounds scored in any of these assays. Unless noted, calls follow the shape of the dose curve; as a rule, active = well fitted curve in the direction sought with a large enough effect; inconclusive = small, poorly fitted or top-dose-only effect, or another doubt; inactive = no such curve, though single readings can be large; an effect the other way counts as inactive or inconclusive. Potency is read from the fitted curve at half-maximal effect.

SMILES	FUS suppressor	MBNL1-CUG inh	Abeta yeast res	aSyn yeast inh	GRP78 ERSR act	TDP43 rescue
CCn1c(SCC(=O)Nc2ccccc2-c2ccccc2)nnc1-c1ccc(Cl)cc1	i	/	/	/	/	/
C[C@H](CO)N1C[C@H](C)[C@@H](CN(C)C(=O)Nc2ccc3c(c2)OCO3)Oc2c(NC(=O)Nc3ccc(C(F)(F)F)cc3)cccc2C1=O	22µM*	/	i	-12%	-6%	4%
CCOc1ccc(-n2c(SCC(=O)c3ccccc3Cl)nnc2-c2ccncc2)cc1	18µM*	/	/	/	/	/
COc1ccccc1N1CCN(C(=O)C2c3ccccc3Oc3ccccc32)CC1	i	-6%	i	20µM*	-9%	?
O=C(O)CC1(CC(=O)Nc2ccc(Br)cc2)CCCCC1	i	-3%	i	-41%	-2%	11µM*
CC(=O)N(C(C)=O)N1C(=O)C2C3c4ccccc4C(c4ccccc43)C2C1=O (configuration not stated)	i	-6%	i	-21%	-6%	22µM*
CCOC(=O)c1c(C)[nH]c(C(=O)/C(C#N)=C/c2ccc(OCC)cc2)c1C	/	-5%	i	-8%	-3%	16µM*
CCCCCCCCN1C(=O)[C@@H](CC(=O)N2CCSCC2)C[C@@]2(C(=O)OC)C1=C[C@H](C(C)C)O[C@@H]2C1CC1	4.5µM*	/	/	/	/	/
Cc1cccc(OCc2nc(C#N)c(NCc3ccccc3Cl)o2)c1	i	/	i	/	-1%	28µM*
Cn1c(-c2c(N)n(C3CCCC3)c3nc4ccccc4nc23)nc2ccccc21	?	15%	i	-9%	-7%	13µM*
Clc1ccccc1CSc1nnc(-c2ccncc2)o1	i	-12%	i	7%	5%	10µM*
CCCCCn1c(CCCNC(=O)c2cccc(C)c2)nc2ccccc21	?	/	i	/	-9%	35µM*
Cc1c(Cl)cccc1NC(=O)N1CCOc2ccccc21	i	/	i	/	-5%	13µM*
CC(=O)NC(Cc1ccc2c(c1)OCO2)C(=O)N1CCCC1 (configuration not stated)	i	/	/	/	/	/
O=C(Nc1ccccc1)OCCN1C(=O)CCC12CCC(c1ccccc1)CC2 (configuration not stated)	i	/	/	/	/	/
CCc1nnc(NC(=O)[C@@H](NC(=O)c2ccc(OC)cc2)C(C)C)s1	i	-5%	i	3%	7%	-8%
Cc1cccc2[nH]cc(/C=C3/C=Nc4ccccc43)c12	/	/	/	/	-1%	/
N/C(Cc1ccc(Cl)cc1Cl)=N\OC(=O)c1ccccc1	i	2%	i	-75%	-1%	?
O=C(Nc1ccc(F)c(Cl)c1)c1cc(C2CCCN(C(=O)c3cccs3)C2)on1 (configuration not stated)	i	/	i	0%	3%	22µM*
CC(C)c1ccc(CN2CCC3(CCC(CNC(=O)c4ccn(C)n4)O3)CC2)cc1 (configuration not stated)	/	/	/	/	-4%	/
COCCn1c(C)cc(C2=NNC(=Nc3ccccc3)SC2)c1C	10µM*	7%	i	1%	-8%	-10%
Cc1ccc(CCNC(=O)C2CCCN(S(=O)(=O)c3c(C)noc3/C=C/N(C)C)C2)cc1 (configuration not stated)	20µM*	-5%	i	0%	-4%	9%
COCCN(C)C(=O)c1cnn(-c2nccc(-c3cc(C)sc3C)n2)c1C	/	/	/	/	3%	/
Cc1cc(C)cc(OCC(=O)NNC(=O)c2ccccn2)c1	i	/	?	?	-2%	20µM*
COc1ccc(CC(=O)O/N=C(\N)c2ccc(OC)cc2)cc1	i	-1%	i	11%	1%	18µM*
O=C(Nc1ccc(/C=C/c2ccc(NC(=O)c3cc(S(=O)(=O)O)c4cccnc4c3O)cc2S(=O)(=O)O)c(S(=O)(=O)O)c1)c1cc(S(=O)(=O)O)c2cccnc2c1O	/	/	/	/	-4%	/
